# Screens: PubChem BioAssay, several laboratories
# Compounds with a hit are over-represented: about 27% of the library has one in this group of screens.
# Cav3 T inh = human Cav3.2 channel inhibition, primary screen; B-score at 10 µM; Cav3.2-expressing cells, Fluo-4 calcium fluorescence FDSS; hits give low values; hit rate 4% among 100,000; O95180;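 active means single-dose well whose peak fluorescence ratio is a statistical outlier from its plate by either plate-standardised score or position-corrected B-score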
# Target sequence (O95180 whole entry, looked up): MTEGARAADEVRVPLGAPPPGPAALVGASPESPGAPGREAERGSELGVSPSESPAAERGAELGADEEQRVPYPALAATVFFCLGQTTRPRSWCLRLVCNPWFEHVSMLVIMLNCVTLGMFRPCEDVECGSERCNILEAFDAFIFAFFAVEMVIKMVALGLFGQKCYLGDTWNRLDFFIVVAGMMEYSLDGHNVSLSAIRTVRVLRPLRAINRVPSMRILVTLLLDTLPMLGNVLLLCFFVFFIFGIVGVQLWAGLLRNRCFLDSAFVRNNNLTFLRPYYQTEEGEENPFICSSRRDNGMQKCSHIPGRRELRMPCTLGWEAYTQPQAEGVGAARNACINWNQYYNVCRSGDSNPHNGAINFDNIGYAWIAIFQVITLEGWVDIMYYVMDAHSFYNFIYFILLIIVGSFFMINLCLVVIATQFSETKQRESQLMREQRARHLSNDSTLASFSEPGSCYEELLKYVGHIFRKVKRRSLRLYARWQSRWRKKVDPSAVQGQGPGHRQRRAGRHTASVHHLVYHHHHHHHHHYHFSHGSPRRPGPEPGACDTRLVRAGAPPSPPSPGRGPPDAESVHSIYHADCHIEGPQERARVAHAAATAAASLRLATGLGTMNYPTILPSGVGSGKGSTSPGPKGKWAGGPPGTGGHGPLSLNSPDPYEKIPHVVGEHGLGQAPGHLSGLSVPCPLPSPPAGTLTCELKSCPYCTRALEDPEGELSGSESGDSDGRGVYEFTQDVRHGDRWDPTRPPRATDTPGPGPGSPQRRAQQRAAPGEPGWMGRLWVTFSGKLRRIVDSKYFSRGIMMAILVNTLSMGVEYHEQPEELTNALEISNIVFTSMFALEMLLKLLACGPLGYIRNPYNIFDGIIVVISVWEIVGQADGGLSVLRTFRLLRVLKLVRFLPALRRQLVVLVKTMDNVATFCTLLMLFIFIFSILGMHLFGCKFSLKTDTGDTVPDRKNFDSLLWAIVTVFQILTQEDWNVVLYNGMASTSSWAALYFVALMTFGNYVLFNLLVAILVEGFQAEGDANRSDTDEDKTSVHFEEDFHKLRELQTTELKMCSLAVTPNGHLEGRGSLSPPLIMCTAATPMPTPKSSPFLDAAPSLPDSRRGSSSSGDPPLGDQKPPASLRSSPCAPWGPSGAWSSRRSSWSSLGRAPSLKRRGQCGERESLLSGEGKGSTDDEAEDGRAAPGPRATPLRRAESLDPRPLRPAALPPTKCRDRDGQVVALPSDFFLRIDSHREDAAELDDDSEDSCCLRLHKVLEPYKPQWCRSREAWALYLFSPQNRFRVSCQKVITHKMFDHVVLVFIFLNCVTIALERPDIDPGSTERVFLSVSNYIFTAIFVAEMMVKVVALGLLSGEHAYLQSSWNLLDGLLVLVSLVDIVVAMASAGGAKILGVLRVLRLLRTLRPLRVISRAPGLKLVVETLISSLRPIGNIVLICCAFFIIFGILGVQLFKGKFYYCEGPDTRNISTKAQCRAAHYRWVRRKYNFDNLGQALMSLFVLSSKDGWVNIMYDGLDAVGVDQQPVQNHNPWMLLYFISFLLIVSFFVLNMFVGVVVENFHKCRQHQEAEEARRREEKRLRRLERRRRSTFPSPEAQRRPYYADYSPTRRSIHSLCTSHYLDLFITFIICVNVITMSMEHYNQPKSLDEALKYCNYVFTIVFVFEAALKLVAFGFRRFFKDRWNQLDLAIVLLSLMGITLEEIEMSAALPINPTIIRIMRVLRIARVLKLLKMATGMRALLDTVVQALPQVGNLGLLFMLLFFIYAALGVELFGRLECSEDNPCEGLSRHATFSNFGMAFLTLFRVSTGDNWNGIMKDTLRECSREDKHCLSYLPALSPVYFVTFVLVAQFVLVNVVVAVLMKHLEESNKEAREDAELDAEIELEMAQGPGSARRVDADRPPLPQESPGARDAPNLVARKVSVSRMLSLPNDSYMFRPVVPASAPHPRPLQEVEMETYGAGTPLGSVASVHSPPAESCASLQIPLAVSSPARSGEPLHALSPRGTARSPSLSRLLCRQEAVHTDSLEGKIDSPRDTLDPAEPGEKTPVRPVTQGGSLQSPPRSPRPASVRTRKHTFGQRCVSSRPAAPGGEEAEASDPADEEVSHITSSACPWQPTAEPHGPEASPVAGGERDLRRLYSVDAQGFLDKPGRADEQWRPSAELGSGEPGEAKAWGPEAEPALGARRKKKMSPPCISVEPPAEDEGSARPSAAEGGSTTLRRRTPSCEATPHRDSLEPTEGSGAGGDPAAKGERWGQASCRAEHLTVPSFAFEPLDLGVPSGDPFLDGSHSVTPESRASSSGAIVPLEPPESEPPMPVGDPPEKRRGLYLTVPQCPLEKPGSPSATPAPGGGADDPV
# CYP2C19 activ = increases human CYP2C19 enzyme activity; recombinant CYP2C19, luciferin-H EGE luminescence; hits give high values; 0 = fully inhibited enzyme, 1 = untreated enzyme; activation factor at 5 µM; 96,000 tested, under 10 active; AID 1025;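 active means activation factor of at least 2 at 5 µM in the primary screen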;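 further: 0 = wells with 2.5 mM tranylcypromine and 1 = vehicle-only wells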
# CYP2C19 inhib = inhibitors of human CYP2C19; P33261; CYP2C19 Supersomes, luciferin-H EGE luminescence, 30 min; hit rate 21% among 96,000; inhibition, % at 5 µM;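 active means CYP2C19 inhibition above a set limit at 5 µM in the primary screen, cut at about 50% in these data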;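 further: plate controls were negative control wells for no effect and 2.5 mM tranylcypromine positive control for full effect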
# CYP2C9 inhib = inhibitors of human CYP2C9; inhibition, % at 5 µM; CYP2C9 Supersomes, luciferin-H conversion, luminescence; AID 777; hit rate 20% among 96,000;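 active means blocking of liver enzyme CYP2C9 beyond about 50% at 5 µM, limit read from the data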
# CYP2C9 act = CYP2C9 (human) activation. recombinant CYP2C9, luciferin-H conversion, luminescence; hits give high values; factor 1 = untreated enzyme, 0 = blocked. activation factor at 5 µM. hit rate 1.4% among 96,000. AID 1024;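 active means activation factor of 2 or more for CYP2C9 at a 5 µM dose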;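 further: 0 = sulfaphenazole-blocked wells and 1 = vehicle-only wells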
# * = called active by the depositor; · = no result shown.
SMILES,Cav3 T inh,CYP2C19 activ,CYP2C19 inhib,CYP2C9 inhib,CYP2C9 act
CNCCc1ccccc1,-0.0707,·,·,·,·
CC(=NCCC1=CCCCC1)c1c(O)n(C)c(=O)n(C)c1=O,-0.606,0.6,41.6,50.0*,0.5
CN1CCN(Cc2ccc(Br)s2)CC1,-0.591,1,0.0,-22.4,1.2
Cc1ccc2nc(-c3ccncc3)cc(C(=O)N3CCC4(CC3)OCCO4)c2c1,0.393,0.8,17.1,50.8*,0.5
C=C(C=O)C[C@@H]1C[C@H](O)C2OC3C[C@]4(C)OC5/C=C\CC6OC7C(CC=CCC6OC5CCCC4OC3CC2O1)OC1CC2OC3CC(=O)OC3C[C@@H](C)C[C@@]2(C)OC1C[C@@H]7C (some centres undefined),0.896,·,·,·,·
FC(F)(F)c1cccc(N2CCNCC2)c1,-1.24,·,·,·,·
CC(=O)C1C2c3ccccc3OC1(C)N=c1s/c(=C/c3cn(C)nc3C)c(=O)n12 (centres undefined),1.75,0.8,20.2,22.7,0.8
Cc1ccc(-n2c(O)c(C=NC3CCCC3)c(=O)[nH]c2=O)c(C)c1,1.69,0.1,94.3*,10.5,0.9
CC(C)N1CCC2(CC1)NC(CO)(CO)CO2,-0.162,1,3.8,-9.6,1.1
O=C1C(c2ccccc2)=C(N2CC2)c2ccccc21,-1.17,0.7,33.8,7.4,0.9
Cc1ccc(S(=O)(=O)N(C)CCCC(=O)N2CCN(c3ccccn3)CC2)cc1,-0.0333,0.5,51.8*,33.3,0.7
COc1ccc(CCNC(C)CCc2ccc(OC)cc2)cc1 (centres undefined),-0.426,0.4,55.1*,-1.6,1
CN1C(=O)C(Cc2ccc3c(c2)OCO3)C(=O)N(C)C1=O,-0.271,0.6,42.8,12.3,0.9
CN1C2CCC1CC(OC(c1ccccc1)c1ccccc1N)C2 (centres undefined),0.0839,·,·,·,·
Clc1ccc(-c2nc3ccc(Cl)cn3c2CN2CCOCC2)cc1,-3.31,0.2,76.8*,63.6*,0.4
Cc1sc2nc(COC(=O)Cc3ccccc3)[nH]c(=O)c2c1C,-0.704,0.6,40.4,60.5*,0.4
CCCC1=C(C(=O)OCC)C2(C(=O)Nc3ccccc32)C(C#N)=C(N)O1 (centres undefined),-0.683,1,4.1,11.8,0.9
CC(C)NC(=O)Cn1cc(C(=O)c2ccccc2F)c2ccccc21,-3.59,0.5,50.4*,25.2,0.7
COc1ccc(Oc2cc(NC(=O)c3nn(C)cc3[N+](=O)[O-])cc([N+](=O)[O-])c2)cc1,0.514,0.3,65.5*,90.7*,0.1
CCOC(=O)c1c(C)n(CCOC)c2ccc(O)cc12,1.18,0.3,69.2*,35.1,0.6
Cc1cc([P+](=O)O)c(C)n1-c1ccc(Br)cc1,0.191,1,1.5,-8.8,1.1
COc1cc(Br)cc(CN2CCN(C)CC2)c1O,1.11,1,2.0,-6.9,1.1
CN1C(=O)/C(=C/c2ccc(N3CCCCCC3)o2)C(=O)NC1=S,-4.46*,·,·,·,·
COc1ccccc1OCCCn1cc(C(=O)c2ccco2)c2ccccc21,-1.03,0,97.8*,96.4*,0
CCOC(=O)C1(c2ccccc2)CCN(CCC(C#N)(c2ccccc2)c2ccccc2)CC1,-7.55*,·,·,·,·
SMILES,Cav3 T inh,CYP2C19 activ,CYP2C19 inhib,CYP2C9 inhib,CYP2C9 act
O=C1NC(=O)C(CCc2ccccn2)(Cc2ccc3c(c2)OCO3)C(=O)N1CCc1ccccc1 (centres undefined),-0.145,0.4,55.1*,31.1,0.7
Fc1ccc(CCNCc2ccccc2Cl)cc1,-0.136,0,96.0*,9.8,0.9
C(#CCN1CCOCC1)COCc1ccccc1,0.287,1,1.3,-3.3,1
CCOP(=O)(C#CC(C)(C)C)C1(O)CCCCC1 (centres undefined),0.473,1.1,-14.2,-10.1,1.1
CN(C)CCc1nn[nH]n1,-0.308,·,·,·,·
O=C(NCc1ccc(C(=O)N2CCC3(CC2)OCCO3)cc1)c1cccc(Br)c1,-0.409,0.9,11.6,23.5,0.8
CCN1CCN(Cc2cc(Br)cc(Br)c2O)CC1,-0.022,0.4,60.5*,9.0,0.9
COc1cccc2c1O[C@H]1C(=O)CC[C@H]3CN(C)CCC231 (some centres undefined),0.363,·,·,·,·
O=C(c1ccc2c(c1)ncn2C1CCCCC1)N1CCC2(CC1)OCCO2,-0.489,1,4.7,-9.5,1.1
CC(O)(CS(=O)(=O)c1cccc(C(F)(F)F)c1)C(=O)Nc1ccc(C(F)(F)F)cc1 (centres undefined),-1.43,0.2,83.0*,46.9,0.5
CC(C)C[C@H](NC(=O)[C@@H]1CCCN1C(=O)[C@@H](N)Cc1ccc(O)cc1)C(=O)NCC(N)=O,1.74,·,·,·,·
O=c1c2ccccc2nc(-c2ccccc2)n1-n1cccc1,-0.19,0.5,53.1*,56.9*,0.4
COc1ccc(CCNCc2ccc(OC)c(OC)c2OC)cc1,0.209,0.4,62.5*,8.3,0.9
COc1ccccc1N1CCN(Cc2ccc(Br)s2)CC1,-0.895,0.1,94.0*,78.3*,0.2
CCOC(=O)C(C)(CC)NC(=O)CSP(=S)(OCC)OCC (centres undefined),0.573,0,97.6*,91.4*,0.1
C[C@H]1CCC[C@@H](O)CCC/C=C/c2cc(O)cc(O)c2C(=O)O1,-0.584,0.1,89.1*,77.6*,0.2
Oc1ccc2c3c1O[C@H]1c4oc5ccccc5c4C[C@@]4(O)[C@@H](C2)N(CC2CC2)CC[C@]314,-3.81,·,·,·,·
CCOP(=S)(OCC)SCC(=O)NC(C(=O)O)C(C)C (centres undefined),0.704,0.9,7.0,91.7*,0.1
OCc1cnc[nH]1,0.00321,·,·,·,·
Cc1ccc(-n2c(O)c(C=NC3CCCCC3N)c(=O)[nH]c2=O)cc1C (centres undefined),-0.0202,1,-2.9,2.0,1
O=C(Cc1ccccc1)OC(COCc1ccccc1)CN1CCOCC1 (centres undefined),1.03,0.3,72.7*,44.5,0.6
CCC1(c2ccccc2)C(=O)N(COC)C(=O)N(COC)C1=O,0.107,0.2,79.4*,12.2,0.9
O=c1[nH]c2ccccc2n1C1CCN(CCCC(c2ccc(F)cc2)c2ccc(F)cc2)CC1,-4.76*,·,·,·,·
COc1cc(C)c(CN2CCN(c3ccccc3)CC2)cc1C,-0.718,0.4,56.5*,5.8,0.9
Cc1nn(-c2ccccc2)c(Cl)c1C1C(C#N)=C(N)Oc2c1c(=O)oc1ccccc21 (centres undefined),·,0.6,44.8,99.2*,0
CCCCn1c(=O)c(C(=O)NCc2ccncc2)c(O)c2ccccc21,-1.69,0.1,91.9*,100.2*,0
CN1C(=O)C2C[C@@]3(Br)c4ccccc4N(OOSc4ccccc4)[C@H]3N2C(=O)[C@@H]1Cc1ccccc1 (some centres undefined),-0.659,·,·,·,·
COC(=O)C(O)(c1ccc(NC(=S)NC(=O)c2ccccc2)cc1)C(F)(F)F (centres undefined),-3.09,0.9,9.2,50.4*,0.5
Cc1ccc2c(c1)CC1(CN2C)C(=O)NC(=O)N(C(C)C)C1=O (centres undefined),0.214,0.2,81.8*,29.8,0.7
NC1CCCCC1N=Cc1c(O)n(Cc2ccc(F)cc2)c(=O)[nH]c1=O (centres undefined),0.336,0.9,12.3,76.1*,0.2
